# Results as given in PubChem BioAssay AID1491 (National Center for Advancing Translational Sciences (NCATS), 2009).
# Values joined by “and” are separate entries in the source; they are usually repeats but may differ in a detail not shown here. Equal entries are not always repeated. Results filed as inconclusive are left out. A number with no mark means an inactive call. Active and inactive are the calls of the source. Calls follow the shape of the dose curve; as a rule, active = well fitted inhibition curve with a large enough effect in the main read-out, with a control signal flat; inconclusive = small, poorly fitted or top-dose-only effect, or a change in a side signal; inactive = flat fitted curve, though single readings scatter.
# Molecular target: Neuropeptide S receptor (Homo sapiens) (UniProt Q6W5P4)
# Experiment: Confirmation Concentration-Response Assay for Antagonists of the Neuropeptide S Receptor: cAMP Signal Transduction;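 as to activity change, negative = inhibition: 0% = DMSO with NPS and full inhibition = wells lacking NPS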
# Details: CHO-NPSR cells, cAMP TR-FRET, antagonist mode; series mostly up to 22.3 µM; activity change, negative = inhibition: at the top concentration
# Procedure, shortened: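 LANCE TR-FRET cAMP read-out: 665/620 nm emission ratio, with the 620 nm donor channel also reported, after 2 h RT detection. Stably transfected CHO-NPSR cells got compound titrations and 100 nM NPS in stimulation reagent for 60 min at 37C. IC50 came from Hill fits.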
# Potency is read from the fitted curve at half-maximal effect.
# Chain of Neuropeptide S receptor (Homo sapiens) (Q6W5P4 whole entry, looked up): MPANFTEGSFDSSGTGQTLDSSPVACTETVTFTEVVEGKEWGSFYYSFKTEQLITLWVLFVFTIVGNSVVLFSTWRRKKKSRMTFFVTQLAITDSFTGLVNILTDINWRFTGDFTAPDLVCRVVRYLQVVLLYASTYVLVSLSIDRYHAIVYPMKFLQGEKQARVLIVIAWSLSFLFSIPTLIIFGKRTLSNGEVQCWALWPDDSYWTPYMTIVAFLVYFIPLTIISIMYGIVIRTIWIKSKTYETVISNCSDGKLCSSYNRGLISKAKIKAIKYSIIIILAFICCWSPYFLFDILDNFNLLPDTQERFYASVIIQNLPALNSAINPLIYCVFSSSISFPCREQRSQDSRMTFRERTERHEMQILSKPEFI
SMILES,"activity change, negative = inhibition [%]",Potency
CN(CC(=O)NCc1ccc(F)cc1)S(=O)(=O)c1cccc2nsnc12,7.19,
CN(C)C(=S)N=Nc1[nH]c2ccccc2c1O,,10 µM (active)
N=c1c2c(ccn1-c1ccccc1)Oc1ccc3ccccc3c1C2c1ccccc1 (stereo not drawn),,2.51 µM (active)
COc1cccc(C2c3c(ncn(CCN4CCOCC4)c3=N)Oc3ccc4ccccc4c32)c1 (stereo not drawn),,2.51 µM (active) and 10 µM (active)
CCN(CC)S(=O)(=O)c1ccc2c(c1)nc(SC(C)C(N)=O)n2-c1ccc(OC)cc1 (stereo not drawn),-17.6,
O=C(O)CCCCCNc1nc(=S)[nH]c2ccccc12,-0.723,
CCOC(=O)CCCC(=O)Nc1ncnc2c1C(c1ccccc1)c1c(ccc3ccccc13)O2 (stereo not drawn),,2 µM (active)
CCC(C)(C)NC(=O)Cc1ccc(C)cc1,11.3,
N#CC(C#N)=c1ccc2c(c1)NC1(CCCCC1)N=2,-11.4,
CC1CCCc2sc3nc(N4CCN(CCO)CC4)n4ncnc4c3c21 (stereo not drawn),17.5,
S=C(Nc1ccccc1)Nc1nccs1,-6.4,
c1ccc(CSC2=NNC(c3ccccn3)S2)cc1 (stereo not drawn),-10.1,
Nc1ccc(-c2nc3c(Cl)cc(N)cc3[nH]2)cc1,-9.8,
CC(C)(C)OC(=O)Nc1ncnc2c1C(c1ccccc1)c1c(ccc3ccccc13)O2 (stereo not drawn),,3.55 µM (active)
O=C(O)C1CCN(c2nc(-c3ccccc3)nc3c2oc2ccccc23)CC1,-13.7,
CCC(=O)O[C@]1(C(=O)CCl)[C@@H](C)C[C@H]2[C@@H]3CCC4=CC(=O)C=C[C@]4(C)[C@@]3(F)[C@@H](O)C[C@@]21C,,11.2 µM (active)
Cn1c(C(=O)NCCN2CCc3ccccc3C2)cc2c(=O)[nH]c3ccccc3c21,3.7,
O=C(CSC1=NCCS1)Nc1ccnc2ccccc12,-13.8,
Cc1ccc(S(=O)(=O)Nc2cccc3ncccc23)s1,-10.1,
CC1C(c2ccccc2)N(C)C(c2ccccc2)CC1(O)c1ccccc1 (stereo not drawn),-5.26,
COCCCn1c(SCc2cc(=O)[nH]c3ccccc23)nnc1-c1ccco1,18.1,
NC(=O)OCC(COC(N)=O)c1ccccc1,-6.16,
O=C(NCc1ccccc1)Nc1ncnc2c1C(c1ccccc1)c1c(ccc3ccccc13)O2 (stereo not drawn),,2.24 µM (active)
